# Reference: PMC7819943, “Rice protein-binding microarrays: a tool to detect cis-acting elements near promoter regions in rice”
# Whole data set: some 68,000 sequences, median “fluorescence intensity (a.u.)” near 9,100, cut for the highest 2% near 16,000. What follows is part of a selection rich in the highest values, with near analogues and random picks from the rest.
# Target: OsWRKY34 (Oryza sativa, UniProt Q0JBA9 1-250)
# Test: protein-binding microarray (RPBM); PBS, 2% BSA, 51.3 ng/ul salmon testes DNA, 50 uM zinc acetate, 200 nM TF, 25 C, 1 h; high values mean tight binding
# Conditions: protein: recombinant; tags: N-terminal polyhistidine and DsRed monomer fusion (pET32a); label: CyDye5-dUTP incorporated in the synthesized complementary strand; 3' TTTTT single-stranded linker to array surface; dsDNA, one strand shown
# In short: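 Binding signal here means per-feature fluorescence intensity in arbitrary units. The values were read on an Axon 4000B scanner after a custom Agilent array, double-stranded by primer extension with Cy5-dUTP, was incubated with 200 nM protein at 25 °C for 1 h in PBS with 2% BSA, salmon testes DNA and 50 µM zinc acetate, then washed. The proteins were transcription factors with an N-terminal polyhistidine tag and DsRed, expressed in E. coli BL21-CodonPlus and purified on Ni–NTA.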
# Sequence of OsWRKY34 (Q0JBA9 entry or part of it): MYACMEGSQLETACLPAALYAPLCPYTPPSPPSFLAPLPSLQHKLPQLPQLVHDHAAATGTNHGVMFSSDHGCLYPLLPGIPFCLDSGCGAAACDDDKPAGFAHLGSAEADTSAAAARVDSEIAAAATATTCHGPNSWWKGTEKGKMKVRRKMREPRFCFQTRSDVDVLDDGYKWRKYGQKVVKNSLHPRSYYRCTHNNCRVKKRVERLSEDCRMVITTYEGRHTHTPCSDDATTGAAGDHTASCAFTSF
row,Sequence,binding signal
1,TACTATTTTTTCTCGTATTCATTATTTTGTGCATTATTTTCGGAGTCACCTAGTGCAG,17200 fluorescence intensity (a.u.)
2,TTATATTTTGGGACGGAGTATTACTTTGAATCCCTTTTCCCGGAGTCACCTAGTGCAG,8280 fluorescence intensity (a.u.)
3,TTTTTAGTACATGTTTGACCGTTCGTCTTATTCAAAAAATCGGAGTCACCTAGTGCAG,10700 fluorescence intensity (a.u.)
4,TGGTTTGGTTTGCTTCTTCTCTGCTTCAACGGTTGGTCGACGGAGTCACCTAGTGCAG,16900 fluorescence intensity (a.u.)
5,CACTCAACCTAACTGTTGAACGGTCCTGTTCTGGCCAACGCGGAGTCACCTAGTGCAG,8890 fluorescence intensity (a.u.)
6,AGTATAACTTTTTTTTTGTCACTCTGTTATCTCACATCTGCGGAGTCACCTAGTGCAG,8760 fluorescence intensity (a.u.)
7,GACTACTGAATGTGCTATTCTTGGCCTTTTCTATAGATAACGGAGTCACCTAGTGCAG,9960 fluorescence intensity (a.u.)
8,TTTTCATCTGAGCTTATGTTCCAACTTTTATTTTTAATCACGGAGTCACCTAGTGCAG,8780 fluorescence intensity (a.u.)
9,GCCGGAGTCCATCGCCCTACATTGCCCACCAACCGCACGCCGGAGTCACCTAGTGCAG,10200 fluorescence intensity (a.u.)
10,CTCAGTATTGGGTTGGGTGGTGGTGGCGGCGGTGGCAGTGCGGAGTCACCTAGTGCAG,13700 fluorescence intensity (a.u.)
11,TCCCTTTTGAGTACCACTGCTGATATCTGGATGCCCGTCACGGAGTCACCTAGTGCAG,8080 fluorescence intensity (a.u.)
12,ATCCAACCCAACTCCCGTTGCTTTTTGTTGGACCCACTTGCGGAGTCACCTAGTGCAG,8110 fluorescence intensity (a.u.)
13,GCCGAGCCCCATCTTCTGCTGCGACCCCGTAGCGCTCAACCGGAGTCACCTAGTGCAG,9240 fluorescence intensity (a.u.)
14,ATGGTTTTTCAGGGTTGGATTTATGTGTGGTCAGTTTAAACGGAGTCACCTAGTGCAG,12000 fluorescence intensity (a.u.)
15,AATTCCTGGCTACGCCACTGCTGCTCTATATATCAAGCCGCGGAGTCACCTAGTGCAG,8080 fluorescence intensity (a.u.)
16,CCCGACCAAACACTACGAACTCTTCTACCTTCTTTGTTTCCGGAGTCACCTAGTGCAG,12600 fluorescence intensity (a.u.)
17,TACCTCCATATTTTAATGTATGACGCCGTTGACTTTTTATCGGAGTCACCTAGTGCAG,28900 fluorescence intensity (a.u.)
18,CTCCTGCTTCTCTGTTCTTTCCATTCTCCTCCTTTTTTTCCGGAGTCACCTAGTGCAG,14600 fluorescence intensity (a.u.)
19,GGTCAAATTCTCATTTTGCAATATCCCACAGCTAATTACACGGAGTCACCTAGTGCAG,9540 fluorescence intensity (a.u.)
20,GCTGGAGGGGCTGGGGTATGTTCTTTTTGTATATGACGTTCGGAGTCACCTAGTGCAG,20300 fluorescence intensity (a.u.)
21,GTGGTGTAGTGGGAGCGGCCGAGATGGGGCGTCGACGGGGCGGAGTCACCTAGTGCAG,8770 fluorescence intensity (a.u.)
22,GTTTGCATGTTAAGCTTTAGGATTTGGTGGGTTATAATTTCGGAGTCACCTAGTGCAG,10800 fluorescence intensity (a.u.)
23,CTCGCTTTTCTCTTTTTTGATACTGTCTCGTGGTTTCTTGCGGAGTCACCTAGTGCAG,18400 fluorescence intensity (a.u.)

row,Sequence,binding signal
1,CGCTGATTGGGTTGGGTCGGGTTAGCTTTGGTTTCAATGCCGGAGTCACCTAGTGCAG,11200 fluorescence intensity (a.u.)
2,TTTTTCTCGTTTGCCGTGTCACCGCGTGAGTTGCGCGGGGCGGAGTCACCTAGTGCAG,11700 fluorescence intensity (a.u.)
3,CTCTCTTCTTTTTATCTTATTCATATGTATTTATAGCTGACGGAGTCACCTAGTGCAG,10500 fluorescence intensity (a.u.)
4,GTGGAGGCGCGGTGGGGTGGGGAAGGAGTGTGTTTCGTGTCGGAGTCACCTAGTGCAG,15500 fluorescence intensity (a.u.)
5,GATATTGGAGGTGCATCTGTTAGGGTTCGGGTTCTCTCTACGGAGTCACCTAGTGCAG,16700 fluorescence intensity (a.u.)
6,GGTGGGTGTTTTAATGTGACATGATATTTGTGGTTGGGTTCGGAGTCACCTAGTGCAG,21700 fluorescence intensity (a.u.)
7,ACAGAACGAACCACCTATACGTACGTTTTCTCTCTTTTGACGGAGTCACCTAGTGCAG,8040 fluorescence intensity (a.u.)
8,TTTTCTCTCCTGTTTTGGGAGGGTTTTCCACGTTAAATCTCGGAGTCACCTAGTGCAG,8230 fluorescence intensity (a.u.)
9,TTCCCCATGTTTTTTTGCCCACTAACTCACTAGCCACCACCGGAGTCACCTAGTGCAG,10700 fluorescence intensity (a.u.)
10,AAAGGTGGTGGTAGGGGATAGATCCGGGGCGGGCGGCATGCGGAGTCACCTAGTGCAG,23400 fluorescence intensity (a.u.)
11,CAGTTTGAGTTTTTGTTAGTTATTTCGTTTATTTTTTTTTCGGAGTCACCTAGTGCAG,12300 fluorescence intensity (a.u.)
12,TGGAGCTGGTTTTTGGGTGGTGTTTTCTCTGTGATCGTGGCGGAGTCACCTAGTGCAG,9760 fluorescence intensity (a.u.)
13,ACGCGCGGCCTAGTTGTGTGTGGGTGTGTGAGGTGAGGGGCGGAGTCACCTAGTGCAG,11000 fluorescence intensity (a.u.)
14,GGTTTTTATGGGGTTGCTCTTTGATTTTTTTTTTCTCCTGCGGAGTCACCTAGTGCAG,12200 fluorescence intensity (a.u.)
15,GGGGATTGGTTTGGTGTGGGTGTTTTGTGTGGGGATTGATCGGAGTCACCTAGTGCAG,28100 fluorescence intensity (a.u.)
16,AGGAGGCGCTACCTTCTATTCCTCACCGGCTCACCGCTATCGGAGTCACCTAGTGCAG,9700 fluorescence intensity (a.u.)
17,CCGCTGGCCCTTGTTGACACCTTGACTACGAAATGTATTCCGGAGTCACCTAGTGCAG,8980 fluorescence intensity (a.u.)
18,CCCACTAACTTATGGCTTTTCCCATCCGTGCTATATCCCTCGGAGTCACCTAGTGCAG,9270 fluorescence intensity (a.u.)
19,CACGCCATTAAGCTTTTTTTATATACATATAGTCAATGTTCGGAGTCACCTAGTGCAG,9130 fluorescence intensity (a.u.)
20,ACTTTATTACACACATAAACTTTCAACTTTACCGTCACATCGGAGTCACCTAGTGCAG,9420 fluorescence intensity (a.u.)
21,TGTTCTTGCTACGCTGGGAGGGGAGGGGTGGCGCCGCGGCCGGAGTCACCTAGTGCAG,21700 fluorescence intensity (a.u.)
22,GCGCTTCGATTTGGTTTGGTTTGATTCGGTTTGCGAGATGCGGAGTCACCTAGTGCAG,8780 fluorescence intensity (a.u.)
